Screen size: about 150,000 compounds; about 540 (0.36%) showed an effect of 50% or more. The sample holds strong results, similar compounds and a random draw of the others, so the mix is not that of the screen.

This experiment concerns Plasmodium falciparum. Briefly: Primary screen in NF54 nanoGlo assay, in single point, at 2uM, 72h; a lower Z score goes with more inhibition. The format is functional, Erythrocyte. Conditions: timepoint 72 hour.
In general, % Inhibition refers to the change of the read-out against control, counted positive when it falls. Take `CC1(N2CCC2)CCC(NC[C@H]2CCN(Cc3ccccc3)C2)CC1` (stereo not given in full): the “% Inhibition” value is reported as 73% and the Z score is listed as -12.59.
For `CC(=O)N1CCC(CNC2CCC(C)(N3CCCC3)CC2)CC1` (stereo not given), in that order: -10% and 1.74.
With `c1ccc(CN2CCC[C@H](CNC3CCN(c4ccc5c(c4)OCO5)CC3)C2)cc1`, the “% Inhibition” value stood at 14% and the Z score is listed as -2.53.
Take `Nc1ccnc2ccc(-c3ccc(C(=O)NCC4CCOCC4)cc3)cc12`: the “% Inhibition” value was found to be 83% and the Z score is recorded as -16.44.
Taken in the same sequence, the figures for `OC1CN(c2ccnc3ccccc23)CCC1N1CCN(c2ccccn2)CC1` (stereo not given) were -7% and 1.2.
Taken in the same sequence, the figures for `O=C(NC1CCN(CCOc2ccc(Cl)cc2)CC1)c1c[nH]c2ccncc2c1=O` were 94% and -14.22.
For the compound `CCCCN1CCC(NC(=O)c2c[nH]c3ncccc23)CC1`, the “% Inhibition” value was -8% and the Z score amounted to 1.66.
In the case of `CCCc1cc(NCC2(N3CCN(C)CC3)CCCCC2)n2nccc2n1`, the “% Inhibition” value is reported as -3% and the Z score is given as 0.64.
Regarding `CNc1cc([C@H]2C[C@@H](NC3CC(C)(C)NC(C)(C)C3)C2)ncn1`, the “% Inhibition” value is recorded as 11% and the Z score is -1.95.
Consider `CNc1nc(N[C@H]2CCCN(Cc3ccc(Cl)cc3)C2)nc2c1CCC2`, for which the “% Inhibition” value came to 49% and the Z score was -8.5.
For `Cc1cc(N2CCC(N(C)Cc3ccc4nsnc4c3)CC2)nc(N)n1`, in that order: 18% and -3.91.
For `Cc1cc(N2CCC(NCc3ccc(C(F)(F)F)cc3F)CC2)nc(N)n1`, in that order: 10% and -2.1.
With `Cc1cc(N2CCC(NC3CCCC3Cc3ccc(F)cc3)CC2)nc(N)n1` (stereo not given), the “% Inhibition” value came out at 96% and the Z score is reported as -14.52.
As to `CN(C)c1ncc(CN2CCN(c3nsc4ccccc34)CC2)cn1`, the “% Inhibition” value came to 5% and the Z score is recorded as -0.94.
Taken in the same sequence, the figures for `O=C(Nc1cnc2c(c1)COCC2)c1cc2c(OC(F)(F)F)cccc2[nH]1` were 93% and -14.17.
Taken in the same sequence, the figures for `CN(c1ccccc1)c1ccc(CN2CCN([C@H]3CCNC3)CC2)cc1` were 68% and -13.59.
On to `Cc1ocnc1CNC[C@H](O)c1ccc(Cl)c(Cl)c1`, for which the “% Inhibition” value worked out at 94% and the Z score is listed as -18.67.
Taken in the same sequence, the figures for `Cn1nc(C(=O)Nc2cnc(CC3CC3)nc2)cc1C(F)(F)F` were 1% and -0.26.
Consider `CCCN1CCC(Nc2cc(C)nc3ccccc23)CC1`, for which the “% Inhibition” value worked out at 58% and the Z score is -8.81.
For `CCC(=O)N1CC[C@H](Nc2cc(C)nc3ccccc23)C1`, in that order: -8% and 1.36.
Taken in the same sequence, the figures for `Cc1ccc2[nH]c(-c3cc4n(n3)CCN(c3ccnc(N)n3)C4)nc2c1C` were 84% and -16.64.
Taken in the same sequence, the figures for `CN1CCC(N(C)C[C@H](Nc2ncnc3ccccc23)c2ccccc2)CC1` were 98% and -17.15.
Regarding `C[C@](O)(CN1CCC(NCc2ccccc2)CC1)C(F)(F)F`, the “% Inhibition” value is -6% and the Z score is 0.96.
On to `COc1ccccc1N1CCN(C2CCN(c3ccc(C(=O)N[C@@H](C)c4ccccc4)cc3)CC2)CC1`, for which the “% Inhibition” value is reported as -11% and the Z score is 1.99.
For `OC1(c2ccc(Cl)cc2)CCN(C[C@@H]2CCCN3CCCC[C@H]23)CC1`, in that order: 82% and -16.27.
On to `CC(CCO)CNc1nc(NCC(C)CCO)c2ccccc2n1` (stereo not given), for which the “% Inhibition” value came to 1% and the Z score is -0.17.
Taken in the same sequence, the figures for `COCCNc1nc(N[C@@H](C)c2ccccc2)c2ccccc2n1` were 52% and -11.2.
For `CCNc1nc(NCc2ccccc2)c2cn[nH]c2n1`, in that order: -6% and 1.21.
Regarding `CN1CCN(C2(CNc3ncc(F)c(N(C)C)n3)CCCCC2)CC1`, the “% Inhibition” value stood at 7% and the Z score is given as -1.15.
Taken in the same sequence, the figures for `Cc1noc(-c2cccc(NC(=O)c3ccccc3-c3ncc(-c4ccccc4)o3)c2)n1` were -8% and 1.16.
Taken in the same sequence, the figures for `CN1CCN(C[C@H]2CCCN(CC(C)(C)N3CCOCC3)C2)CC1` were -20% and 3.47.
As to `Cc1cccc2c(-c3n[nH]c4ncnc(N)c34)c[nH]c12`, the “% Inhibition” value was -3% and the Z score came to 0.47.
For `CC(C)CCC1CCCC1NCCCN1CCOCC1` (stereo not given), in that order: 6% and -1.29.
Consider `COc1ccc2c(O)c(Br)c(C)nc2c1`, for which the “% Inhibition” value stood at 75% and the Z score was -13.24.
Turning to `COc1ccc2nc3cc(Cl)ccc3c(O)c2c1`, the “% Inhibition” value is given as 65% and the Z score is recorded as -9.86.
For `CNc1cc(C)nc2cc(OC)ccc12`, in that order: -6% and 0.97.
Taken in the same sequence, the figures for `COCCN1CCC[C@@]2(CCN(c3ccnc4cc(Cl)ccc34)C2)C1` were 99% and -17.32.
For `COCCN1CC[C@H](CN(C)c2ccnc3cc(Cl)ccc23)C1`, in that order: 98% and -17.
For the compound `CN1CCC[C@@H]1CCNc1ncnc2cccc(F)c12`, the “% Inhibition” value is 9% and the Z score is recorded as -1.43.
Take `CCN(Cc1[nH]c2ccc(Cl)cc2c1C)CC1CCN(C2CCN(C)CC2)CC1`: the “% Inhibition” value came to 85% and the Z score is listed as -14.61.
Taken in the same sequence, the figures for `CCN(Cc1cccc(OC2CCCC2)c1)CC1CCN(C2CCN(C)CC2)CC1` were 20% and -3.46.
As for `COc1ccc2[nH]c(CN(Cc3cccnc3)CC3CCN(C4CCCC4)CC3)c(C)c2c1`, the “% Inhibition” value is 1% and the Z score is given as -0.23.
Turning to `CCN(Cc1cnc(-c2ccccc2C)nc1)CC1CCN(C2CCN(C)CC2)CC1`, the “% Inhibition” value is recorded as -7% and the Z score was determined as 1.18.
Taken in the same sequence, the figures for `CCN(Cc1cc(F)ccc1-n1cccn1)CC1CCN(C2CCN(C)CC2)CC1` were 16% and -2.76.
Take `CCN(Cc1cnn(-c2cccc(Cl)c2)c1)CC1CCN(C2CCN(C)CC2)CC1`: the “% Inhibition” value is recorded as 82% and the Z score was -14.12.
On to `Fc1ccc2ncnc(NC3CCN(C[C@H]4CCOC4)CC3)c2c1`, for which the “% Inhibition” value is reported as -10% and the Z score amounted to 2.15.
Take `CN(CCCn1ccnc1)c1ccnc2cc(Br)ccc12`: the “% Inhibition” value stood at 99% and the Z score was -17.18.
For `COc1cccc(-c2nc3cc(C#N)ccc3[nH]2)n1`, the “% Inhibition” value is reported as 0% and the Z score was 0.04.
For the compound `N#Cc1cccc(Cl)c1N1CCC(O)(CN)CC1`, the “% Inhibition” value is recorded as -3% and the Z score was found to be 0.43.
As to `NCC1(O)CCN(c2ccnc3cc(F)c(Cl)cc23)CC1`, the “% Inhibition” value came to 95% and the Z score is given as -20.37.
For `O[C@@]1(c2c[nH]nn2)CCN(c2ccnc3cc(Cl)ccc23)C1`, in that order: 44% and -6.63.
In the case of `Cn1c(NCc2ccc(N3N=C(c4ccccc4)C[C@H]3c3ccccc3)cc2)nc2ccccc21`, the “% Inhibition” value is listed as -11% and the Z score was 1.96.
For `CN1CCN(CCOc2ccccc2CN2CC3CCC(C2)NC3)CC1` (stereo not given), the “% Inhibition” value was -1% and the Z score is listed as 0.22.
Taken in the same sequence, the figures for `C[C@H]1CCCN(CCOc2ccccc2CN2CCN(c3cccnc3)CC2)C1` were -2% and 0.3.
For `Cc1cnccc1N1CCCN(Cc2ccccc2OCCN2CCN(C)CC2)CC1`, in that order: 96% and -19.05.

(Values after ChEMBL document CHEMBL5308541, “MAIP: An Open-Source Tool to Enrich High-Throughput Screening Output and Identify Novel, Druglike Molecules with Antimalarial Activity” (ACS Med Chem Lett, 2023).)
